# Laboratory results taken from PubChem BioAssay (NCATS).
# Results filed as inconclusive are left out. Unmarked numbers belong to inactive results. The source made the active and inactive calls. Unless noted, calls follow the shape of the full dose curve.
# Tested on: not listed separately
# Test: AP1 Signaling Pathway (AID 357; active = well fitted curve in either direction with a large enough effect, not every such curve was filed as active;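 also: ME-180 reporter cells stimulated with EGF at its EC50 level; % is scaled to controls: 0 for no effect and ±100 for the full control effect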)
# Conditions: ME-180 (cervical carcinoma) AP-1-bla reporter, EGF-induced, beta-lactamase ratio, 5 h; at 17.2 µM (top of the series)
# Method in brief: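 Modulation of EGF-driven AP-1 transcription was assessed with a beta-lactamase reporter in ME-180 cells. Compound and EC50 EGF were co-incubated 5 hours at 37 °C before 2.5-hour CCF4 loading at room temperature and dual-emission reading.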
row,Structure (SMILES),"activity change, negative = inhibition"
1,CC[C@H]1CN2CCc3cc(OC)c(OC)cc3[C@@H]2C[C@@H]1C[C@H]1NCCc2cc(OC)c(OC)cc21,-119% (active)
2,Cc1ncc([N+](=O)[O-])n1CC(O)CCl (centres undefined),0.517%
3,Cn1cc[nH]c1=S,-7.08%
4,OCC(O)CN1CCN(c2ccccc2)CC1 (centres undefined),-1.76%
5,C[C@]12CC[C@@H]3c4ccc(O)cc4CC[C@H]3[C@@H]1CCC2=O,-1.97%
6,CN1[C@@H]2CC(OC(=O)[C@H](CO)c3ccccc3)C[C@H]1[C@@H]1O[C@@H]12 (some centres undefined),-6.51%
7,CN(C)CCOC(C)(c1ccccc1)c1ccccn1 (centres undefined),4.21%
8,NS(=O)(=O)c1cc2c(cc1C(F)(F)F)NC(Cc1ccccc1)NS2(=O)=O (centres undefined),-11.1%
9,O=C(CCCN1CCN(c2ccccn2)CC1)c1ccc(F)cc1,7.66%
10,CCCCOc1cc(C(=O)OCCN(CC)CC)ccc1N,-0.742%
11,CNCCC(Oc1ccc(C(F)(F)F)cc1)c1ccccc1 (centres undefined),21.9%
12,C[C@H](N)[C@H](O)c1cccc(O)c1,2.95%
13,CC(COc1ccccc1)NC(C)C(O)c1ccc(O)cc1 (centres undefined),9.92%
14,CC(=O)OCC(=O)[C@@]1(O)CC[C@H]2[C@@H]3CCC4=CC(=O)CC[C@]4(C)[C@H]3C(=O)C[C@@]21C,0.362%
15,CNC(=O)Oc1ccc2c(c1)[C@]1(C)CCN(C)[C@@H]1N2C,8.81%
16,CCCc1c(OCCCCc2nn[nH]n2)ccc(C(C)=O)c1O,-20.5%
17,C[C@@H]1C[C@H]2[C@@H]3C[C@H](F)C4=CC(=O)C=C[C@]4(C)[C@@]3(F)[C@@H](O)C[C@]2(C)[C@@]1(O)C(=O)CO,-11.1%

# Target: Cytochrome P450 1A2 (Homo sapiens) (UniProt P05177)
# Sequence (P05177 whole entry, looked up): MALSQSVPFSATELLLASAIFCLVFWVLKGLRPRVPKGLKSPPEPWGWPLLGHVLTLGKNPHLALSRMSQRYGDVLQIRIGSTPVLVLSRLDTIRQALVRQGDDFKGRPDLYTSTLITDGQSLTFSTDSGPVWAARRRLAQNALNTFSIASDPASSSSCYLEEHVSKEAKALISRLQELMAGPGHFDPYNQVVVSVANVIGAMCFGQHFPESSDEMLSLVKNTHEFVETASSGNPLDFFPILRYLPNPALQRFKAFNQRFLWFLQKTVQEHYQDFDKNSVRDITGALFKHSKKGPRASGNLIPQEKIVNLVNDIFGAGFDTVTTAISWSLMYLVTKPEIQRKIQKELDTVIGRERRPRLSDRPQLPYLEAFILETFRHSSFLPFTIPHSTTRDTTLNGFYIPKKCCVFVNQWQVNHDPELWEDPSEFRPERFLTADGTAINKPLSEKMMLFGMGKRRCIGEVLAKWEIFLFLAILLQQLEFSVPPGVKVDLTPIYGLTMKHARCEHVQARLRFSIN
# Test: p450-cyp1a2 (AID 410); also: potency is read from the fitted curve at half-maximal effect;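 as to activity change, negative = inhibition: -100% = full effect of reference inhibitor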
# Conditions: recombinant CYP1A2, luciferin-ME demethylation, luminescence; series mostly up to 25.6 µM
# Method in brief: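 20nM CYP1A2 with 100uM Luciferin-ME (at Km) in 100mM KPO4; compound preincubated 10 min, NADPH regeneration added, 60 min at room temperature. Luciferin quantified by luminescence after detection reagent; normalized to 57 uM furafylline.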
row,Structure (SMILES),Potency
1,CN(C)CCCN1c2ccccc2CCc2ccccc21,inactive
2,O=c1cc(CO)occ1O,inactive
3,CN(C)CCC=C1c2ccccc2CCc2ccccc21,15.8 µM (active)

# Tested on: not listed separately
# Test: Cell Viability - BJ (AID 421);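 also: potency is read from the fitted curve at half-maximal effect; cells exposed to compound for 40 hours at 37 °C before readout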
# Conditions: BJ fibroblast viability, qHTS
# Method in brief: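 Quantitative HTS: ATP depletion in BJ cells after 40 hr compound exposure in complete culture medium, detected with CellTiter-Glo; AC50 from standard Hill fits.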
row,Structure (SMILES),Potency
1,NCCNCCNCCNCCN,> 92 µM
2,CC12CCC(CC1)C(C)(C)O2,> 92 µM
3,Cc1c(O)cccc1C(=O)N[C@@H](CSc1ccccc1)[C@H](O)CN1C[C@H]2CCCC[C@H]2C[C@H]1C(=O)NC(C)(C)C,25.2 µM (active)
4,Oc1cccc(O)c1,> 92 µM
5,CC1(C)[C@@H]2CC[C@@]1(C)C(=O)C2,> 92 µM
6,NC(=O)c1ncn([C@@H]2O[C@H](CO)[C@@H](O)[C@H]2O)n1,> 92 µM
7,[Cl][In]([Cl])[Cl],> 92 µM
8,O=C1c2c(O)cccc2Cc2cccc(O)c21,> 92 µM
9,NC(=O)N/N=C/c1ccc([N+](=O)[O-])o1,> 92 µM
10,NCCNCCNCCN,> 92 µM
11,CCCCCCCCCCCCOS(=O)(=O)O,> 92 µM
12,Cc1cc2nc3c(=O)[nH]c(=O)nc-3n(C[C@H](O)[C@H](O)[C@H](O)CO)c2cc1C,> 92 µM
13,O=C1O[C@H]([C@@H](O)CO)C(O)=C1O,> 92 µM
14,COc1ccccc1O,> 92 µM

# Tested on: not listed separately
# Test: Cell Viability - Hek293 (AID 427;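 active = compounds whose dose-response curve shows a full or clear partial loss of cell viability, called from curve shape rather than a numeric limit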;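 also: potency is read from the fitted curve at half-maximal effect; cells exposed to compound for 40 hours at 37 °C before reading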)
# Conditions: qHTS
# Method in brief: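 AC50 values derive from Hill-modelled concentration-response of ATP-based luminescence, normalized between DMSO-only and 100 uM tamoxifen controls. Cells were exposed in complete culture medium for 40 hr at 37 °C before detection.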
row,Structure (SMILES),Potency
1,NCCNCCNCCNCCN,> 92 µM
2,CC12CCC(CC1)C(C)(C)O2,> 92 µM
3,Cc1c(O)cccc1C(=O)N[C@@H](CSc1ccccc1)[C@H](O)CN1C[C@H]2CCCC[C@H]2C[C@H]1C(=O)NC(C)(C)C,24.4 µM (active)
4,Oc1cccc(O)c1,> 92 µM
5,CC1(C)[C@@H]2CC[C@@]1(C)C(=O)C2,> 92 µM
6,[Cl][In]([Cl])[Cl],> 92 µM
7,O=C1c2c(O)cccc2Cc2cccc(O)c21,> 92 µM
8,NCCNCCNCCN,> 92 µM
9,CCCCCCCCCCCCOS(=O)(=O)O,> 92 µM
10,Cc1cc2nc3c(=O)[nH]c(=O)nc-3n(C[C@H](O)[C@H](O)[C@H](O)CO)c2cc1C,> 92 µM
11,O=C1O[C@H]([C@@H](O)CO)C(O)=C1O,> 92 µM
12,COc1ccccc1O,> 92 µM

# Tested on: not listed separately
# Test: Cell Viability - HepG2 (AID 433);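 also: potency is read from the fitted curve at half-maximal effect; potency for ATP loss meaning cytotoxicity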
# Conditions: qHTS
# Method in brief: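 Cytotoxicity is scored as loss of intracellular ATP in HepG2 cells exposed to compounds for 40 h. Concentration-response curves, normalized to DMSO and 100 uM tamoxifen, give AC50 values.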
row,Structure (SMILES),Potency
1,NCCNCCNCCNCCN,> 92 µM
2,CC12CCC(CC1)C(C)(C)O2,> 92 µM
3,Cc1c(O)cccc1C(=O)N[C@@H](CSc1ccccc1)[C@H](O)CN1C[C@H]2CCCC[C@H]2C[C@H]1C(=O)NC(C)(C)C,24.6 µM (active)
4,Oc1cccc(O)c1,> 92 µM
5,CC1(C)[C@@H]2CC[C@@]1(C)C(=O)C2,> 92 µM
6,NC(=O)c1ncn([C@@H]2O[C@H](CO)[C@@H](O)[C@H]2O)n1,> 92 µM
7,[Cl][In]([Cl])[Cl],> 92 µM
8,O=C1c2c(O)cccc2Cc2cccc(O)c21,> 92 µM
9,NCCNCCNCCN,> 92 µM
10,CCCCCCCCCCCCOS(=O)(=O)O,> 92 µM
11,Cc1cc2nc3c(=O)[nH]c(=O)nc-3n(C[C@H](O)[C@H](O)[C@H](O)CO)c2cc1C,> 92 µM
12,O=C1O[C@H]([C@@H](O)CO)C(O)=C1O,> 92 µM
13,COc1ccccc1O,> 92 µM
